Experimental data as given in publication PMC4336329 (PLoS ONE, 2015).
Screen size: about 310,000 compounds; about 14,000 (4.5%) showed an effect of 50% or more. The effect is printed as a negative number. This is one part of a sample in which strong results are shown more often than they occur.

target: human ether-à-go-go-related gene (hERG) potassium channel (human, UniProt Q12809); assay: primary screen, population patch clamp on CHO cells stably expressing hERG; higher = less effect of the substance
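Note: peak tail current of the secondary pulse compared with the same well before compound.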

Sequence of human ether-à-go-go-related gene (hERG) potassium channel (Q12809 whole entry, looked up): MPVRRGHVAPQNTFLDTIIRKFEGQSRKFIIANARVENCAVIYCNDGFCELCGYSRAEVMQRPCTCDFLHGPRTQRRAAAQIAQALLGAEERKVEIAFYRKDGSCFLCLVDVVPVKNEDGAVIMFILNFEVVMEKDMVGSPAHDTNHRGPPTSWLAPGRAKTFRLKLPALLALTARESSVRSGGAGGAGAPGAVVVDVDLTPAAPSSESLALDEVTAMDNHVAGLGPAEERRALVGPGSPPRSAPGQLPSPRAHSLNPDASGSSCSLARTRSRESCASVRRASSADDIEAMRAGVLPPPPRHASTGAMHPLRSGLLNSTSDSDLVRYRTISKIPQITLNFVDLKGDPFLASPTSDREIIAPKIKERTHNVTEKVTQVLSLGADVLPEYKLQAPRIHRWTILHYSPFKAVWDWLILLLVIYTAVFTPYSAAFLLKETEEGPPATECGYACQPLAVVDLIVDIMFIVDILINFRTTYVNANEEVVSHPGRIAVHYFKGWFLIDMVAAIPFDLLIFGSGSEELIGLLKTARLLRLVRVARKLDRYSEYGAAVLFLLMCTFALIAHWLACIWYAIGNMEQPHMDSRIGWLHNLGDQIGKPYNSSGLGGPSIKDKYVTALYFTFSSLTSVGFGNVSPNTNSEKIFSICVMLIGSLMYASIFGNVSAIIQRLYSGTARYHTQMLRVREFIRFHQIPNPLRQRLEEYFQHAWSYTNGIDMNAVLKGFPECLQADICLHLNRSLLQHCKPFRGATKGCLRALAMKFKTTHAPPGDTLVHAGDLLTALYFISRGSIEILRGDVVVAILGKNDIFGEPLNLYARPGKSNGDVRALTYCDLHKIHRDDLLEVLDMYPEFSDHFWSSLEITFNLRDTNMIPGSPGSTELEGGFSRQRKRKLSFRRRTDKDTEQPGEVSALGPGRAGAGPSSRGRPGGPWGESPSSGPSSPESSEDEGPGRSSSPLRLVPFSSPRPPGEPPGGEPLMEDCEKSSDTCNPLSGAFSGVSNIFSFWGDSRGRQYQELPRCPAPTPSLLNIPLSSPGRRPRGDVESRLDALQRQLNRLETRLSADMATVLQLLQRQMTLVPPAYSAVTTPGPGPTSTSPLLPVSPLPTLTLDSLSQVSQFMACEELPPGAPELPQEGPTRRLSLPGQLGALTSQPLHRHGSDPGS

| Compound | hERG current change (%, negative = inhibition) at 10uM [%] |
| --- | --- |
| COc1ccc(CN2CCC(=O)N([C@H](CO)CC(C)C)CC2)cc1 | -2.62 |
| Cc1ccc(NS(=O)(=O)c2ccc(-c3cnc(C4CC4)o3)cc2)c(C)c1 | 2.08 |
| COc1ccccc1Cn1c(=O)c2ccccc2n2c(SCc3csc(C)n3)nnc12 | -6.34 |
| COc1ccc(OCCn2cnc3ccccc32)cc1 | 0.789 |
| COc1cccc(-c2nn(-c3ccccc3)cc2CN(C)Cc2ccno2)c1 | 3.65 |
| CCN(CC)S(=O)(=O)c1ccc(C(=O)OCCN2C(=O)CCC2=O)cc1 | -7.82 |
| CCN1CCN(C(c2cccs2)C(C)NC(=O)C(C)C)CC1 (stereo not shown) | 9.03 |
| CCOC(=O)C1(Cc2cccc(OC)c2)CCN(C(C)CC(C)(C)O)CC1 (stereo not shown) | -28.5 |
| Cn1c(CCN2CCCCC2)nc2cc(NS(=O)(=O)c3ccc(Cl)cc3)ccc21 | -73.8 |
| c1ccc(Cn2nnnc2C(c2ccccc2)N2CCN(c3nc4ccccc4s3)CC2)cc1 (stereo not shown) | -11.7 |
| C=C(C)CSc1nnc([C@H](CCSC)NC(=O)OC(C)(C)C)o1 | -14.3 |
| COc1ccccc1CCn1c(N)cc(=O)[nH]c1=O | 18.4 |
| CC(NC(=O)C1CCN(S(=O)(=O)c2ccc3c(c2)NC(=O)CO3)CC1)c1ccccc1 (stereo not shown) | -7.39 |
| CCCCCC(=O)NNC(=O)c1c(O)c2ccccc2n(CC)c1=O | -13.5 |
| CCOC(=O)C1CCCN(C(=O)c2ccc(Cl)cc2)C1 (stereo not shown) | 0.557 |
| Cc1nn(Cc2cccc(F)c2)c(C)c1NC(=O)c1c([N+](=O)[O-])c(C)nn1C | -9.72 |
| O=C(NCCCN1CCCC1=O)c1nnc(Cc2c(F)cccc2Cl)o1 | 1.34 |
| Cc1nn2c(N3CCOCC3)c3c(nc2c1-c1ccccc1)CCCC3 | -14.8 |
| Clc1ccc(-n2ncc3c(NCc4ccccn4)ncnc32)cc1 | 4.15 |
| CCC(C(=O)c1ccc2ncccc2c1)c1ccccc1 (stereo not shown) | -52.7 |
| COc1ccc(C(=O)C[n+]2cccc(C)c2)cc1.[Br-] | 13 |

| Compound | hERG current change (%, negative = inhibition) at 10uM [%] |
| --- | --- |
| Cc1ccc2c(C(=O)CN3CC(C)CC(C)C3)c(C)[nH]c2c1 (stereo not shown) | -51 |
| CCOC(=O)c1[nH]c2ccc(Br)cc2c1NC(=O)CCN1CCCC(C)C1 (stereo not shown) | -73.1 |
| CCCCCCCCC1=NCCc2c1[nH]c1ccccc21.Cl | -79.2 |
| CCOC(=O)c1c(CNCCN(CC)CC)n(C)c2cc(Br)c(OC)cc12.Cl | -68.5 |
| CCn1c(SCC(=O)Nc2ccccc2OC)nc2ccccc2c1=O | -11.9 |
| CCc1cc(=O)oc2cc(C)cc(OCC(=O)N3CCC(C(=O)NC(C)C)(c4ccccc4)CC3)c12 | -43.6 |
| Cc1ccc(OCC(=O)N(Cc2ccco2)C2CCS(=O)(=O)C2)cc1 (stereo not shown) | -13 |
| CN(Cc1cnccn1)C(=O)C1CCC(=O)N(CCc2ccccc2)C1 (stereo not shown) | 19.7 |
| N#Cc1c(-c2ccco2)cc(-c2ccc(F)cc2)nc1N | -2.08 |
| O=C(CN1CCN(S(=O)(=O)c2cc(Cl)ccc2Cl)CC1)Nc1ccc2c(c1)OCCO2 | -23.2 |
| Cc1ccc(CN2CCCC(C(=O)c3ccc4c(c3)OCO4)C2)cc1C (stereo not shown) | -64.6 |
| O=C(/C=C/c1ccco1)Nc1ccc(N2CCCC2)cc1 | 10.5 |
| CCOC(=O)c1cnc2c(C)cccc2c1NCc1ccco1 | -67.9 |
| CCn1c(SCC(=O)N2CCCc3ccccc32)nc2ccccc2c1=O | -18.7 |
| CN=C(Nc1cccnc1)c1ccccc1 | 15.6 |
| CN1C(C(=O)NCc2cccc(Br)c2)CC2Cn3c(nc4ccccc43)C21 (stereo not shown) | -67.7 |
| CCN(CC)c1ccc(CNc2nc3ccccc3n2CCN2CCCCC2)cc1 | -74.5 |
| O=C(NCc1cccnc1)c1ccc(Br)s1 | -16.9 |
| O=C(O)C(=O)O.c1ccc(-c2ccccc2OCCCCN2CCCCCC2)cc1 | -77.5 |
| COc1ccc(Cl)cc1NC(=O)CN(C)C(=O)c1cc2c(F)cccc2s1 | -6.32 |
| COc1ccccc1S(=O)(=O)Cc1ccc(C(=O)NCc2ccc(C)cc2)o1 | -28.4 |

| Compound | hERG current change (%, negative = inhibition) at 10uM [%] |
| --- | --- |
| Cc1ccccc1N1C(=O)CSC1=C(C#N)C#N | 18.3 |
| Cc1ccc(C(=O)N2CCN(c3ccccn3)CC2)cc1Cl | -3.65 |
| O=C1CCCN1CCCn1cnc2c([nH]c3ccc(F)cc32)c1=O | -42.2 |
| Cc1cccc(NC(=O)Cn2cccc2)c1 | -5.5 |
| OCCN(CCO)CC(O)COc1ccc(Br)cc1 (stereo not shown) | 3.82 |
| CCN(CC)c1nc2ccccc2c(N)c1-c1ccccc1.O=C(O)C(=O)O | -77 |
| CCCN(CCC)CCCNC(=O)c1ccc2c(Cl)c3c(nc2c1)CCC3 | -29.1 |
| COc1ccccc1CNC(=O)CCS(=O)(=O)c1ccc2c(c1)CC(C)N2C(=O)C1CC1 (stereo not shown) | 15 |
| CCCCOP(=O)(c1ccc(N(C)C)cc1)C(O)c1ccc(OC)cc1 (stereo not shown) | -2.61 |
| O=C(NCC(=O)N1CCC(Cc2ccccc2)CC1)c1ccc(Cl)cc1 | -23.3 |
| CSCc1nnc(NC(=O)c2ccc(S(=O)(=O)N(C)C)cc2)o1 | 20.7 |
| C/C(=N\NC(=O)COc1ccc(C(C)(C)C)cc1)c1ccc(-n2ccnc2)cc1 | -58.9 |
| CC1CCCN(CCOCCOc2ccc(Br)cc2Cl)C1.O=C(O)C(=O)O (stereo not shown) | -71 |
| COc1ccc(C2Nc3ccccc3C(=O)N2c2ccccc2)cc1CN1CCOCC1 (stereo not shown) | -26.7 |
| COC(=O)CCCC1=CC2=CC(=O)C(C)(OC(=O)c3cccs3)C(=O)C2=CN1CCCCO (stereo not shown) | 3.74 |
| NC(=O)c1nn(-c2ccccc2)nc1N | 0.947 |
| COc1ccc2cc(-c3ccccc3)ncc2c1 | 5.65 |
| CCCCn1c(N)c(N(CC(C)C)C(=O)C2CC(=O)N(c3ccc(CC)cc3)C2)c(=O)[nH]c1=O (stereo not shown) | 18.8 |
| COC(=O)C1=C(c2ccc(-c3ccccc3)c(F)c2)C[C@@H]2CC[C@H]1N2C(=O)NC(C)C | -16.8 |
